# Measured values as given in PubChem BioAssay AID864 (The Scripps Research Institute Molecular Screening Center, 2007).
# This is one part of the list. Values without a mark were called inactive. Cut-off read from the data, not from the text of the source: active = activation above about 8.4%; inactive = the rest.
# Biological target: Galanin receptor type 2 (Homo sapiens) (UniProt O43603)
# Test: GALR2 agonists, retest of hits, confirmation, cell-based (AID 864);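 note: 0% = buffer-only vehicle wells and 100% = full reference agonist response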
# Details: GALR2-expressing cells, agonist activation; at 5.6 µM; hits give high values
# Chain of Galanin receptor type 2 (Homo sapiens) (O43603 whole entry, looked up): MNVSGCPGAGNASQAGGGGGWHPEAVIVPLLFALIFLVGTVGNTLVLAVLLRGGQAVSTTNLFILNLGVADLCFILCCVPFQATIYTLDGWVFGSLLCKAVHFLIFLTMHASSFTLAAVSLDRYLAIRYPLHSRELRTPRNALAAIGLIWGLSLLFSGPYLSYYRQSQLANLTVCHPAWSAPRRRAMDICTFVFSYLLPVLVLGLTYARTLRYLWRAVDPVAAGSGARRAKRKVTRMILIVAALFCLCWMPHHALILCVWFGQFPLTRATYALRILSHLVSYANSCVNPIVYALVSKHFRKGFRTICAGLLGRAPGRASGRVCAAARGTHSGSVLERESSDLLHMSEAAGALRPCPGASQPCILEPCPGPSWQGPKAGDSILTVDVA
structure (smiles),measurement,value
Cc1cccc(N2C(=O)NC(=O)/C(=C\c3cnn(-c4ccccc4)c3)C2=O)c1,activation,-0.18%
